Results on 21 compounds are retold here after PubChem BioAssay.

Structures are written as SMILES. Activity calls are given as the source filed them. Unless noted, no rule for the calls is given here.

In assay [1] the test system is XIP peptide (Xip251-270) binding. Kind of assay: XIP fragment 251-270 binding compounds – biochemical, small-molecule microarray, fluorescence 635/667 nm, 0.1 µg/mL protein, primary screen (AID 1182). The note with it: fluorescent protein binding, 635 nm, higher = more signal, called active from +8 up or from −8 down.
The next assay deals with XIP peptide (Xip251-270). The assay is described as follows: compounds binding XIP fragment 251-270 – biochemical, small-molecule microarray, fluorescence 635/667 nm, 0.5 µg/mL protein, primary screen (AID 1183). The note with it: fluorescence 635 nm, higher = more signal.
Assay [2] is described as follows: blood-stage malaria parasite viability loss – strain 3D7, DAPI fluorescence, 100 nL, primary screen (AID 1184).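 Also: parasites grown inside human red blood cells in medium with human serum.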 The note with it: P. falciparum 3D7 growth, 3 d, higher = more signal.
The target in assay [3] is Homeobox protein Hox-A13 (Mus musculus) (UniProt Q62424). Kind of assay: disruptors of Hoxa13 oligonucleotide interaction – biochemical, fluorescence polarization, labeled oligonucleotide, primary screen (AID 1185). The note with it: Hoxa13:DNA binding, 15 min, higher = more signal, called active from +8 up or from −8 down.
Assay [4] can be described thus: blockers of DNA damage checkpoint Chk1 activation – imaging, HeLa, hydroxyurea, phospho-Chk1 antibody, percent positive cells, primary screen (AID 1186). The note with it: hydroxyurea-induced phospho-Chk1 immunofluorescence imaging, higher = more signal.
A short description of assay [5]: blockers of DNA damage checkpoint Chk1 activation – imaging, HeLa, hydroxyurea, phospho-Chk1 nuclear intensity, primary screen (AID 1187). Conditions: hydroxyurea-induced phospho-Chk1 immunofluorescence imaging, higher = more signal.

Chain of Homeobox protein Hox-A13 (Mus musculus) (Q62424 whole entry, looked up): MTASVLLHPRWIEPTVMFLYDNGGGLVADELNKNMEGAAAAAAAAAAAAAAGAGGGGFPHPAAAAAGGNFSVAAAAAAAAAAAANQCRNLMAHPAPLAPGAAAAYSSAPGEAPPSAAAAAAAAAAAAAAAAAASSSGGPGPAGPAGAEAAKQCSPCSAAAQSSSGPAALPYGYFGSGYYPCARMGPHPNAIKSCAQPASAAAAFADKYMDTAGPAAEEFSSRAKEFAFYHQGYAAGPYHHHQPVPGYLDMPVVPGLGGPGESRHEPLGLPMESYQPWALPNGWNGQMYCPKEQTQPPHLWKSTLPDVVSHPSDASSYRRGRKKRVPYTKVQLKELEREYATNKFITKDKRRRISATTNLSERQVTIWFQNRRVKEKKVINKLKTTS

On to `C=C(COC)/C(=C/C[C@@H](OC(=O)c1ccncc1)c1cccc(OCCO)c1)c1cc(C(=O)OC)ccc1OC`, for which the composite z-score in assay [1] is 0.658 (inactive); in the assay on XIP peptide (Xip251-270), 0.657. In addition, the z-score in assay [2] is -2.38; in assay [3] it was -4.58 (inactive); in assay [4], 0.0182 (inactive); in assay [5], 0.527 (inactive).
For the compound `COC(=O)C(CC#Cc1ccc2c(c1)[C@]1(C(=O)N2)[C@H](C(=O)N2CCc3cc(OC)c(OC)cc3C2)[C@H]2C(=O)O[C@H](c3ccccc3)[C@H](c3ccccc3)N2[C@@H]1c1ccc(O)cc1)C(=O)OC`, the composite z-score in assay [1] is 0.534 (inactive); with XIP peptide (Xip251-270), 0.789. Also, the z-score in assay [2] was -2.45; in assay [3], -0.323 (inactive); in assay [4] it was 0.297 (inactive); in assay [5], 0.826 (inactive).
`COCCOC(=O)N1C(=O)[C@@]2(c3ccccc31)[C@H](c1ccccc1OCCO)N1[C@H](c3ccccc3)[C@H](c3ccccc3)OC(=O)[C@H]1[C@@H]2C(=O)N1CCc2cc(OC)c(OC)cc2C1`: the composite z-score in assay [1] was 0.159 (inactive); in the assay on XIP peptide (Xip251-270), 0.84. Besides, the z-score in assay [2] is -2.46; in assay [3], -2.43 (inactive); in assay [4], -0.453 (inactive); in assay [5], -0.193 (inactive).
With `COCCCNC(=O)[C@@]1(C)c2ccccc2C(=O)N(c2ccc(C)cn2)[C@H]1c1ccc(CO)cc1`, the results for the composite z-score (in assay [1]; in the assay on XIP peptide (Xip251-270)) were -0.625 (inactive) and 0.892, respectively. In addition, the z-score in assay [2] was 0.563; in assay [3], -1.9 (inactive); in assay [4], 0.228 (inactive); in assay [5], 0.554 (inactive).
Take `C=CC[C@]1(C(=O)NCC(O)CO)N=C(c2ccc(OCCCO)cc2)O[C@H]1c1ccccc1N=[N+]=[N-]` (stereo partly specified): the composite z-score in assay [1] was 2.54 (inactive); with XIP peptide (Xip251-270) it was 0.159. Also, the z-score is -2.3 in assay [2], -3.71 (inactive) in assay [3], -0.353 (inactive) in assay [4] and -0.236 (inactive) in assay [5].
Turning to `Cc1ccc(S[C@]2(C(=O)NCc3ccccc3)CC(=O)N(C3Cc4ccccc4C3)[C@@H]2c2ccc(CO)cc2I)cc1`, the composite z-score in assay [1] was 1.77 (inactive); with XIP peptide (Xip251-270) it was 0.23. The z-score in assay [2] was 0.237; in assay [3], -1.78 (inactive); in assay [4], -0.424 (inactive); in assay [5], -0.164 (inactive).
Regarding `COC(=O)[C@@]1(Cc2ccccc2)[C@H]2c3cc(C(=O)N(C)C)n(Cc4ccc(O)c(OC)c4)c3C[C@H]2CN1C(=O)c1ccccc1`, the composite z-score in assay [1] was 0.332 (inactive); in the assay on XIP peptide (Xip251-270), 0.664. The z-score is -1.55 in assay [2], -5.2 (inactive) in assay [3], 0.197 (inactive) in assay [4] and -0.0257 (inactive) in assay [5].
For `CC(C)NC(=O)[C@@H]1c2ccccc2C(=O)N(Cc2cc(C(F)(F)F)cc(C(F)(F)F)c2)[C@H]1c1ccc(CO)cc1`, the composite z-score was 1.14 (inactive) in assay [1] and 0.55 in the assay with XIP peptide (Xip251-270). For the same compound, the z-score in assay [2] is -0.337; in assay [3], -3.9 (inactive); in assay [4], 0.349 (inactive); in assay [5], 0.622 (inactive).
For `CO[C@H]1O[C@H](CO)[C@@H](OC(=O)Nc2ccc(C(F)(F)F)cc2)[C@H](OC(=O)Nc2ccccc2)[C@H]1OC(=O)Nc1ccccc1`, the composite z-score in assay [1] was 1.91 (inactive); in the assay with XIP peptide (Xip251-270) it was 0.911. The z-score is -2.56 in assay [2], -5.12 (inactive) in assay [3], -0.628 (inactive) in assay [4] and -0.699 (inactive) in assay [5].
Turning to `COCCOC(=O)N1C(=O)[C@@]2(c3cc(C#Cc4ccc(OC)cc4)ccc31)[C@H](c1ccc(OCCO)cc1)N1[C@H](c3ccccc3)[C@H](c3ccccc3)OC(=O)[C@H]1[C@@H]2C(N)=O`, the composite z-score is 1.12 (inactive) in assay [1] and 0.758 in the assay on XIP peptide (Xip251-270). Besides, the z-score is -1.97 in assay [2], -0.245 (inactive) in assay [3], 0.105 (inactive) in assay [4] and 0.247 (inactive) in assay [5].
With `Cc1ccc(S[C@]2(C(=O)NCCN3CCOCC3)CC(=O)N(C3Cc4ccccc4C3)[C@@H]2c2ccc(CO)cc2)cc1`, the composite z-score was 0.487 (inactive) in assay [1] and 0.547 in the assay with XIP peptide (Xip251-270). In addition, the z-score in assay [2] was -0.196; in assay [3], -4.63 (inactive); in assay [4], 0.672 (inactive); in assay [5], 1 (inactive).
In the case of `COCCCNC(=O)[C@@H]1c2ccccc2C(=O)N(c2ccc(C)cn2)[C@H]1c1ccc(CO)cc1`, the composite z-score in assay [1] was -0.0692 (inactive); in the assay on XIP peptide (Xip251-270), 0.305. Also, the z-score in assay [2] was -1.38; in assay [3], -0.943 (inactive); in assay [4] it was -0.106 (inactive); in assay [5], 0.236 (inactive).
Regarding `NC(=O)NCC#Cc1ccc2c(c1)[C@]1(C(=O)N2)[C@H](c2ccc(O)cc2)N2[C@H](c3ccccc3)[C@H](c3ccccc3)OC(=O)[C@H]2[C@@H]1C(N)=O`, the composite z-score was -0.0765 (inactive) in assay [1] and 0.603 in the assay on XIP peptide (Xip251-270). Besides, the z-score is 0.637 in assay [2], -4.21 (inactive) in assay [3], -0.681 (inactive) in assay [4] and -0.878 (inactive) in assay [5].
Consider `COC(=O)c1c(CC[C@@H](CO)NC(=O)N[C@@H](C)Cn2cc(C3(O)CCCC3)nn2)oc(C(C)=O)c1C(=O)OC`, for which the results for the composite z-score (in assay [1]; with XIP peptide (Xip251-270)) were -0.0616 (inactive) and 0.407, respectively. In addition, the z-score was -2.04 in assay [2], -1.93 (inactive) in assay [3], 1.1 (inactive) in assay [4] and 0.929 (inactive) in assay [5].
For the compound `[N-]=[N+]=Nc1ccccc1C[C@]1(C(=O)NCCN2CCOCC2)N=C(c2ccc(OCCCO)cc2)O[C@H]1c1ccccc1N=[N+]=[N-]`, the composite z-score is 1.24 (inactive) in assay [1] and 0.682 in the assay on XIP peptide (Xip251-270). The z-score was -2.21 in assay [2], -3.22 (inactive) in assay [3], -1.3 (inactive) in assay [4] and -2.17 (inactive) in assay [5].
On to `NC(=O)[C@@H]1[C@H]2C(=O)O[C@H](c3ccccc3)[C@H](c3ccccc3)N2[C@H](c2ccccc2OCCO)[C@@]12C(=O)Nc1ccc(C#CCCO)cc12`, for which the composite z-score in assay [1] was 0.585 (inactive); in the assay on XIP peptide (Xip251-270), 0.588. The z-score in assay [2] was 0.291; in assay [3], -5.7 (inactive); in assay [4], -0.266 (inactive); in assay [5] it was -0.161 (inactive).
In the case of `CCOC(=O)C[C@H]1[C@H](OC(=O)Cc2ccc3c(c2)OCO3)[C@@H](NC(=O)c2ccccc2)c2cc(OCCCO)ccc2N1C(=O)c1ccccc1`, the figures for the composite z-score (in assay [1]; in the assay on XIP peptide (Xip251-270)) were -0.0294 (inactive) and 0.643, respectively. In addition, the z-score in assay [2] is -0.385; in assay [3] it was -3.12 (inactive); in assay [4], -0.454 (inactive); in assay [5], -0.342 (inactive).
Regarding `Cc1ccc(S[C@]2(C(=O)NCC(C)C)CC(=O)N(C3CCCCC3)[C@@H]2c2ccc(CO)cc2I)cc1`, the composite z-score in assay [1] is 1.4 (inactive); with XIP peptide (Xip251-270), 0.254. Moreover, the z-score in assay [2] was -1.82; in assay [3], -3.86 (inactive); in assay [4] it was 0.263 (inactive); in assay [5], 0.746 (inactive).
Consider `O=C1NC(=O)C2C1C=CC(C(O)c1ccc3c(c1)OCO3)N2Nc1ccc(Cl)cc1Cl` (stereo unspecified), for which the results for the composite z-score (in assay [1]; with XIP peptide (Xip251-270)) were 2.16 (inactive) and 0.726, respectively. For the same compound, the z-score in assay [2] is 0.576; in assay [3], -5.9 (inactive); in assay [4] it was 0.629 (inactive); in assay [5] it was 0.417 (inactive).
For `CC(C)(C)OC(=O)CC[C@@]1(C(=O)N2CCCCC2)N=C(c2ccc(OCCCO)cc2)O[C@@H]1c1ccccc1N=[N+]=[N-]`, the composite z-score in assay [1] was 0.416 (inactive); in the assay on XIP peptide (Xip251-270) it was 0.83. Besides, the z-score in assay [2] is -2.08; in assay [3], -3.63 (inactive); in assay [4] it was -0.184 (inactive); in assay [5], -0.414 (inactive).
`C[N+](C)(C)CCCCCCNC(=O)[C@H]1C[C@H]2C(=O)N3CCC[C@H]3C(=O)N2[C@H]1c1cccc(OCCO)c1`: the figures for the composite z-score (in assay [1]; with XIP peptide (Xip251-270)) were 0.883 (inactive) and 0.713, respectively. Also, the z-score in assay [2] is 0.14; in assay [3], -3.94 (inactive); in assay [4], 0.372 (inactive); in assay [5] it was 0.182 (inactive).
